# Results taken from article PMC11006913.
# Legend:
# Assay in all cases: PBM; 200 nM protein, PBS
# Details in all cases: dsDNA, one strand shown
# HESX1 [1] = molecular target: HESX1 (Homo sapiens, UniProt Q9UBX0 95-180, R165K)
# HESX1 [2] = molecular target: HESX1 (Homo sapiens, UniProt Q9UBX0 95-180)
# HESX1 [3] = molecular target: HESX1 (Homo sapiens, UniProt Q9UBX0 95-180, R109Q)
# HESX1 [4] = molecular target: HESX1 (Homo sapiens, UniProt Q9UBX0 95-180, P111T)
# HESX1 [5] = molecular target: HESX1 (Homo sapiens, UniProt Q9UBX0 95-180, F115L)
# HESX1 (Homo sapiens, UniProt Q9UBX0 95-180, F115L), sequence (Q9UBX0 95-180 F115L): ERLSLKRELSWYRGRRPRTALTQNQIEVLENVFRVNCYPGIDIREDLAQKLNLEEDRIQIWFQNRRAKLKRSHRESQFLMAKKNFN
# HESX1 (Homo sapiens, UniProt Q9UBX0 95-180, R109Q), sequence (Q9UBX0 95-180 R109Q): as the sequence (Q9UBX0 95-180 F115L) above, with R15Q, L21F counted along it
# HESX1 (Homo sapiens, UniProt Q9UBX0 95-180, P111T), sequence (Q9UBX0 95-180 P111T): as the sequence (Q9UBX0 95-180 F115L) above, with P17T, L21F counted along it
# HESX1 (Homo sapiens, UniProt Q9UBX0 95-180, R165K), sequence (Q9UBX0 95-180 R165K): as the sequence (Q9UBX0 95-180 F115L) above, with L21F, R71K counted along it
# HESX1 (Homo sapiens, UniProt Q9UBX0 95-180), sequence (Q9UBX0 95-180): as the sequence (Q9UBX0 95-180 F115L) above, with L21F counted along it
sequence,measurement,setting,value
CCGCTCCC,binding signal,HESX1 [1],"6.47 upbm affinity estimate (log intensity, higher = more binding, comparable within an allelic series)"
same,binding signal,HESX1 [2],"6.49 upbm affinity estimate (log intensity, higher = more binding, comparable within an allelic series)"
same,binding signal,HESX1 [3],"6.46 upbm affinity estimate (log intensity, higher = more binding, comparable within an allelic series)"
same,binding signal,HESX1 [4],"6.35 upbm affinity estimate (log intensity, higher = more binding, comparable within an allelic series)"
same,binding signal,HESX1 [5],"6.43 upbm affinity estimate (log intensity, higher = more binding, comparable within an allelic series)"
CAAGCTCA,binding signal,HESX1 [1],"6.51 upbm affinity estimate (log intensity, higher = more binding, comparable within an allelic series)"
same,binding signal,HESX1 [2],"6.47 upbm affinity estimate (log intensity, higher = more binding, comparable within an allelic series)"
same,binding signal,HESX1 [3],"6.46 upbm affinity estimate (log intensity, higher = more binding, comparable within an allelic series)"
same,binding signal,HESX1 [4],"6.46 upbm affinity estimate (log intensity, higher = more binding, comparable within an allelic series)"
same,binding signal,HESX1 [5],"6.53 upbm affinity estimate (log intensity, higher = more binding, comparable within an allelic series)"
CAGGTCGG,binding signal,HESX1 [1],"6.41 upbm affinity estimate (log intensity, higher = more binding, comparable within an allelic series)"
same,binding signal,HESX1 [2],"6.42 upbm affinity estimate (log intensity, higher = more binding, comparable within an allelic series)"
same,binding signal,HESX1 [3],"6.6 upbm affinity estimate (log intensity, higher = more binding, comparable within an allelic series)"
same,binding signal,HESX1 [4],"6.48 upbm affinity estimate (log intensity, higher = more binding, comparable within an allelic series)"
same,binding signal,HESX1 [5],"6.57 upbm affinity estimate (log intensity, higher = more binding, comparable within an allelic series)"
AGCACGCT,binding signal,HESX1 [1],"6.37 upbm affinity estimate (log intensity, higher = more binding, comparable within an allelic series)"
same,binding signal,HESX1 [2],"6.39 upbm affinity estimate (log intensity, higher = more binding, comparable within an allelic series)"
same,binding signal,HESX1 [3],"6.5 upbm affinity estimate (log intensity, higher = more binding, comparable within an allelic series)"
same,binding signal,HESX1 [4],"6.4 upbm affinity estimate (log intensity, higher = more binding, comparable within an allelic series)"
same,binding signal,HESX1 [5],"6.46 upbm affinity estimate (log intensity, higher = more binding, comparable within an allelic series)"
AGCCCGCG,binding signal,HESX1 [1],"6.57 upbm affinity estimate (log intensity, higher = more binding, comparable within an allelic series)"
same,binding signal,HESX1 [2],"6.54 upbm affinity estimate (log intensity, higher = more binding, comparable within an allelic series)"
same,binding signal,HESX1 [3],"6.6 upbm affinity estimate (log intensity, higher = more binding, comparable within an allelic series)"
same,binding signal,HESX1 [4],"6.57 upbm affinity estimate (log intensity, higher = more binding, comparable within an allelic series)"
same,binding signal,HESX1 [5],"6.48 upbm affinity estimate (log intensity, higher = more binding, comparable within an allelic series)"
CGCCAGGC,binding signal,HESX1 [1],"6.38 upbm affinity estimate (log intensity, higher = more binding, comparable within an allelic series)"
same,binding signal,HESX1 [2],"6.37 upbm affinity estimate (log intensity, higher = more binding, comparable within an allelic series)"
same,binding signal,HESX1 [3],"6.46 upbm affinity estimate (log intensity, higher = more binding, comparable within an allelic series)"
same,binding signal,HESX1 [4],"6.32 upbm affinity estimate (log intensity, higher = more binding, comparable within an allelic series)"
same,binding signal,HESX1 [5],"6.44 upbm affinity estimate (log intensity, higher = more binding, comparable within an allelic series)"
ACATGGCG,binding signal,HESX1 [1],"6.32 upbm affinity estimate (log intensity, higher = more binding, comparable within an allelic series)"
same,binding signal,HESX1 [2],"6.4 upbm affinity estimate (log intensity, higher = more binding, comparable within an allelic series)"
same,binding signal,HESX1 [3],"6.43 upbm affinity estimate (log intensity, higher = more binding, comparable within an allelic series)"
same,binding signal,HESX1 [4],"6.38 upbm affinity estimate (log intensity, higher = more binding, comparable within an allelic series)"
same,binding signal,HESX1 [5],"6.49 upbm affinity estimate (log intensity, higher = more binding, comparable within an allelic series)"
GAAGTCGC,binding signal,HESX1 [1],"6.48 upbm affinity estimate (log intensity, higher = more binding, comparable within an allelic series)"
same,binding signal,HESX1 [2],"6.36 upbm affinity estimate (log intensity, higher = more binding, comparable within an allelic series)"
same,binding signal,HESX1 [3],"6.51 upbm affinity estimate (log intensity, higher = more binding, comparable within an allelic series)"
same,binding signal,HESX1 [4],"6.43 upbm affinity estimate (log intensity, higher = more binding, comparable within an allelic series)"
same,binding signal,HESX1 [5],"6.56 upbm affinity estimate (log intensity, higher = more binding, comparable within an allelic series)"
CCAGCCCA,binding signal,HESX1 [1],"6.4 upbm affinity estimate (log intensity, higher = more binding, comparable within an allelic series)"
same,binding signal,HESX1 [2],"6.43 upbm affinity estimate (log intensity, higher = more binding, comparable within an allelic series)"
same,binding signal,HESX1 [3],"6.47 upbm affinity estimate (log intensity, higher = more binding, comparable within an allelic series)"
same,binding signal,HESX1 [4],"6.48 upbm affinity estimate (log intensity, higher = more binding, comparable within an allelic series)"
same,binding signal,HESX1 [5],"6.55 upbm affinity estimate (log intensity, higher = more binding, comparable within an allelic series)"
AGCCGAGC,binding signal,HESX1 [1],"6.4 upbm affinity estimate (log intensity, higher = more binding, comparable within an allelic series)"
same,binding signal,HESX1 [2],"6.26 upbm affinity estimate (log intensity, higher = more binding, comparable within an allelic series)"
same,binding signal,HESX1 [3],"6.48 upbm affinity estimate (log intensity, higher = more binding, comparable within an allelic series)"
same,binding signal,HESX1 [4],"6.46 upbm affinity estimate (log intensity, higher = more binding, comparable within an allelic series)"
same,binding signal,HESX1 [5],"6.45 upbm affinity estimate (log intensity, higher = more binding, comparable within an allelic series)"
AGCTTGCG,binding signal,HESX1 [1],"6.46 upbm affinity estimate (log intensity, higher = more binding, comparable within an allelic series)"
same,binding signal,HESX1 [2],"6.4 upbm affinity estimate (log intensity, higher = more binding, comparable within an allelic series)"
same,binding signal,HESX1 [3],"6.39 upbm affinity estimate (log intensity, higher = more binding, comparable within an allelic series)"
same,binding signal,HESX1 [4],"6.32 upbm affinity estimate (log intensity, higher = more binding, comparable within an allelic series)"
same,binding signal,HESX1 [5],"6.52 upbm affinity estimate (log intensity, higher = more binding, comparable within an allelic series)"
TGAGCGCA,binding signal,HESX1 [1],"6.52 upbm affinity estimate (log intensity, higher = more binding, comparable within an allelic series)"
same,binding signal,HESX1 [2],"6.51 upbm affinity estimate (log intensity, higher = more binding, comparable within an allelic series)"
same,binding signal,HESX1 [3],"6.51 upbm affinity estimate (log intensity, higher = more binding, comparable within an allelic series)"
same,binding signal,HESX1 [4],"6.49 upbm affinity estimate (log intensity, higher = more binding, comparable within an allelic series)"
same,binding signal,HESX1 [5],"6.46 upbm affinity estimate (log intensity, higher = more binding, comparable within an allelic series)"
ACGCCTCG,binding signal,HESX1 [1],"6.4 upbm affinity estimate (log intensity, higher = more binding, comparable within an allelic series)"
same,binding signal,HESX1 [2],"6.35 upbm affinity estimate (log intensity, higher = more binding, comparable within an allelic series)"
same,binding signal,HESX1 [3],"6.36 upbm affinity estimate (log intensity, higher = more binding, comparable within an allelic series)"
same,binding signal,HESX1 [4],"6.4 upbm affinity estimate (log intensity, higher = more binding, comparable within an allelic series)"
same,binding signal,HESX1 [5],"6.44 upbm affinity estimate (log intensity, higher = more binding, comparable within an allelic series)"
AGGACCCC,binding signal,HESX1 [1],"6.46 upbm affinity estimate (log intensity, higher = more binding, comparable within an allelic series)"
same,binding signal,HESX1 [2],"6.46 upbm affinity estimate (log intensity, higher = more binding, comparable within an allelic series)"
same,binding signal,HESX1 [3],"6.63 upbm affinity estimate (log intensity, higher = more binding, comparable within an allelic series)"
same,binding signal,HESX1 [4],"6.47 upbm affinity estimate (log intensity, higher = more binding, comparable within an allelic series)"
same,binding signal,HESX1 [5],"6.62 upbm affinity estimate (log intensity, higher = more binding, comparable within an allelic series)"
AATACATA,binding signal,HESX1 [1],"7.62 upbm affinity estimate (log intensity, higher = more binding, comparable within an allelic series)"
same,binding signal,HESX1 [2],"7.7 upbm affinity estimate (log intensity, higher = more binding, comparable within an allelic series)"
same,binding signal,HESX1 [3],"7.3 upbm affinity estimate (log intensity, higher = more binding, comparable within an allelic series)"
same,binding signal,HESX1 [4],"7.6 upbm affinity estimate (log intensity, higher = more binding, comparable within an allelic series)"
same,binding signal,HESX1 [5],"7.4 upbm affinity estimate (log intensity, higher = more binding, comparable within an allelic series)"
TCCTGCCA,binding signal,HESX1 [1],"6.57 upbm affinity estimate (log intensity, higher = more binding, comparable within an allelic series)"
same,binding signal,HESX1 [2],"6.47 upbm affinity estimate (log intensity, higher = more binding, comparable within an allelic series)"
same,binding signal,HESX1 [3],"6.52 upbm affinity estimate (log intensity, higher = more binding, comparable within an allelic series)"
same,binding signal,HESX1 [4],"6.56 upbm affinity estimate (log intensity, higher = more binding, comparable within an allelic series)"
same,binding signal,HESX1 [5],"6.6 upbm affinity estimate (log intensity, higher = more binding, comparable within an allelic series)"
CAGAACGC,binding signal,HESX1 [1],"6.46 upbm affinity estimate (log intensity, higher = more binding, comparable within an allelic series)"
same,binding signal,HESX1 [2],"6.44 upbm affinity estimate (log intensity, higher = more binding, comparable within an allelic series)"
same,binding signal,HESX1 [3],"6.49 upbm affinity estimate (log intensity, higher = more binding, comparable within an allelic series)"
same,binding signal,HESX1 [4],"6.34 upbm affinity estimate (log intensity, higher = more binding, comparable within an allelic series)"
same,binding signal,HESX1 [5],"6.48 upbm affinity estimate (log intensity, higher = more binding, comparable within an allelic series)"
AGACGCTC,binding signal,HESX1 [1],"6.35 upbm affinity estimate (log intensity, higher = more binding, comparable within an allelic series)"
same,binding signal,HESX1 [2],"6.34 upbm affinity estimate (log intensity, higher = more binding, comparable within an allelic series)"
same,binding signal,HESX1 [3],"6.5 upbm affinity estimate (log intensity, higher = more binding, comparable within an allelic series)"
same,binding signal,HESX1 [4],"6.36 upbm affinity estimate (log intensity, higher = more binding, comparable within an allelic series)"
same,binding signal,HESX1 [5],"6.54 upbm affinity estimate (log intensity, higher = more binding, comparable within an allelic series)"
CGTGCCAC,binding signal,HESX1 [1],"6.27 upbm affinity estimate (log intensity, higher = more binding, comparable within an allelic series)"
same,binding signal,HESX1 [2],"6.24 upbm affinity estimate (log intensity, higher = more binding, comparable within an allelic series)"
same,binding signal,HESX1 [3],"6.45 upbm affinity estimate (log intensity, higher = more binding, comparable within an allelic series)"
same,binding signal,HESX1 [4],"6.56 upbm affinity estimate (log intensity, higher = more binding, comparable within an allelic series)"
same,binding signal,HESX1 [5],"6.43 upbm affinity estimate (log intensity, higher = more binding, comparable within an allelic series)"
